Shown is part of a subset that was picked to be rich in hits.
Cycloheximide cs = counter-screen hit for Shiga toxin inhibitors, cycloheximide | cell reporter, cycloheximide protein synthesis inhibition counterscreen | AID 2314 | 12% of 300,000 active | max response, %; in the data active means max response mostly above about 13%, no sharp cut-off; inactive means mostly below about 14%; further: read at 38.3 µM for the half of the compounds with a filed dose; 0% is about no effect
Shiga inhibitor = blocks Shiga toxin action in Vero cells; inhibition, % at 38.7 µM; Vero cells, Shiga toxin protein synthesis inhibition reporter; 9.2% of 290,000 active; AID 2315; in the data active means inhibition mostly above about 28%, no sharp cut-off; inactive means mostly below about 43%; further: 0% is about no effect
Sm TGR inh = blocks Schistosoma mansoni thioredoxin glutathione reductase | Q962Y6 | purified TGR, DTNB reduction, TNB absorbance 405 nm | Potency, µM (top dose mostly 114 µM), inactives show at the highest dose activity change, negative = inhibition, hits mostly inhibitors | 3% of 360,000 active; further: potency means the concentration at half of the fitted maximal effect; on the % scale 0 is the no-effect control and ±100 the full control effect; nearly all actives have a fitted effect of over 60% in size
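TGR 20 nM + NADPH 100 uM (dispensed conc.), cpd preinc 15 min RT; start with NADPH (500 uM addition) then DTNB (15 mM addition). Kinetic TNB absorbance, 405 nm filter. Four-parameter Hill fit across titration.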
LmPK inh = LmPK (Leishmania mexicana) enzyme inhibition; Q27686; purified LmPK, Kinase-Glo ATP luminescence, 1 h; Potency, µM (doses to about 57.5 µM), for the others: at the top dose activity change, negative = inhibition, most hits filed as inhibitors; 0.37% of 290,000 active; further: potency means the concentration at half of the fitted maximal effect; on the % scale 0 is the no-effect control and ±100 the full control effect
Target sequence (Q27686 whole entry, looked up): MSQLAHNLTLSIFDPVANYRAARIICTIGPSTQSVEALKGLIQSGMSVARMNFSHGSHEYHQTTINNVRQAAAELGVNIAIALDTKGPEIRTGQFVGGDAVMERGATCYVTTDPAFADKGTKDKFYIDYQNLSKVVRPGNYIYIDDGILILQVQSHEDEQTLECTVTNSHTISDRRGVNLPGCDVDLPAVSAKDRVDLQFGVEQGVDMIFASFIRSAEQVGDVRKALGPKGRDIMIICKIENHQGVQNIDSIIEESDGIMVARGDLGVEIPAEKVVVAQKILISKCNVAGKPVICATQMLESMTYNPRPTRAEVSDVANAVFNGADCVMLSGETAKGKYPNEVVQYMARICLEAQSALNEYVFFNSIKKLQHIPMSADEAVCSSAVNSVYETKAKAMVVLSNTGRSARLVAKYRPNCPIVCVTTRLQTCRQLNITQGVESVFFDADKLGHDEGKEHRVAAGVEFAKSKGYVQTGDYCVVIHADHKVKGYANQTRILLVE
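Screened at intermediate enzyme activity to detect both inhibitors and activators: LmPK at 0.1 nM, with a 0.5 nM enzyme column as activation reference. PEP 0.5 mM, ADP 0.1 mM; ATP detected by luminescence after 1 h.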
Giardia FBPA inh = blocks Giardia fructose-bisphosphate aldolase activity; 0.71% of 290,000 active; Potency, µM (top dose mostly 59.6 µM), for inactives: at the top dose activity, negative = inhibition, most hits filed as inhibitors; purified Giardia FBPA; AID 2451; A8B2U2; further: potency means the concentration at half of the fitted maximal effect; on the % scale 0 is the no-effect control and ±100 the full control effect; nearly all actives have a fitted effect of over 55% in size
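Giardia FBPA (40 nM reagent) was preincubated 10 min at RT with compound (up to 57.5 uM final), then substrate plus GAPDH/TPI/NAD/arsenate coupling system with diaphorase/resazurin was added; resorufin fluorescence (525/598 nm) was read after 20 min.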
TbPYK inhibitor = blocks Trypanosoma brucei pyruvate kinase; Q57TT1; TbPYK enzyme, Kinase-Glo Plus ATP luminescence, 45 min; Potency, µM (titrated, usually from 76.8 µM), without a hit: top-dose activity, negative = inhibition, usual class: inhibitors; 0.12% of 410,000 active; AID 624173; further: potency means the concentration at half of the fitted maximal effect; on the % scale 0 is the no-effect control and ±100 the full control effect; nearly all actives have a fitted effect of over 50% in size
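Activity of T. brucei pyruvate kinase was followed by Kinase-Glo Plus luminescence after the enzyme reacted 45 min at room temperature with 130 uM ADP (final) and substrate. Test compounds were added before ADP at multiple concentrations.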
Numbers without * were called inactive; [ ] = remark or other dose. Unless noted, the call rests on the fitted dose curve; in most records, active means well fitted curve in the direction sought with a large enough effect; inconclusive means small, poorly fitted or top-dose-only effect, or another doubt; inactive means no such curve, though single readings can be large; an effect the other way counts as inactive or inconclusive.

Screening COc1ccc(NC(=O)c2sc3nc4c(cc3c2N)CCCCCC4)cc1 returned Sm TGR inh 1.5% and TbPYK inhibitor -0.8%.
Screening O=Cc1ccc(N2N=C(c3ccccc3)CC2c2ccccc2)cc1 (configuration not stated) returned Cycloheximide cs 9.4, Shiga inhibitor 12.2, Sm TGR inh 8.3%, LmPK inh -0.7%, Giardia FBPA inh 12.9% and TbPYK inhibitor -0.3%.
For Cc1nc(SCC(=O)c2cccc([N+](=O)[O-])c2)n[nH]1 the results were Cycloheximide cs 12.4, Shiga inhibitor 12.0, Sm TGR inh -13.3%, LmPK inh 0.9%, Giardia FBPA inh inconclusive and TbPYK inhibitor inconclusive.
Screening NC(=O)c1c(NC(=O)CSc2nnc(-c3ccccc3)n2CC2CCCO2)sc2c1CCC2 (configuration not stated) returned Cycloheximide cs -5.1, Shiga inhibitor 15.9, Sm TGR inh 28.2µM*, LmPK inh -0.7%, Giardia FBPA inh 3.2% and TbPYK inhibitor -0.5%.
COC(=O)c1ccc(COC(=O)c2cccn2C)o1 was read as Cycloheximide cs 23.7*, Shiga inhibitor 139.7*, Sm TGR inh 4.8%, LmPK inh 1.5%, Giardia FBPA inh -2.0% and TbPYK inhibitor 0.0%.
O=c1cc(C(F)(F)F)c2cc3c4c(c2o1)CCCN4CCC3 was read as Cycloheximide cs -1.8, Shiga inhibitor -13.0, Sm TGR inh -3.7%, LmPK inh -0.8%, Giardia FBPA inh 0.7% and TbPYK inhibitor 0.1%.
Screening O=C(NCc1cccc(Cl)c1)C1CCCN(c2nn3cc(-c4ccc(F)cc4)nc3s2)C1 (configuration not stated) returned Sm TGR inh 1.1% and TbPYK inhibitor -2.9%[15.4 µM].
Screening CCCCNC(=S)Nc1ccc2nc3n(c(=O)c2c1)CCCCC3 returned Cycloheximide cs 21.5*, Shiga inhibitor 15.7, Sm TGR inh -34.7%, LmPK inh -0.9%, Giardia FBPA inh 6.3% and TbPYK inhibitor -10.2%.
For CS(=O)(=O)Nc1cccc(-c2cncnc2NCc2cccnc2)c1 the results were Giardia FBPA inh 5.1%.
O=C(Nc1ccc(-c2nc3ccccc3o2)c(O)c1)c1cc(-n2cnnc2)ccc1Cl was read as Cycloheximide cs 6.3, Shiga inhibitor 15.1, Sm TGR inh -3.8%, LmPK inh 1.8%, Giardia FBPA inh 3.3% and TbPYK inhibitor 1.5%.
`O=C(CSc1nc2ccccc2[nH]1)N1CCCCC1` gave Cycloheximide cs 47.4*, Shiga inhibitor 63.3*, Sm TGR inh 8.6%, LmPK inh -13.1%, Giardia FBPA inh -10.6% and TbPYK inhibitor 2.3%.
For CC1CCCCN1C(=O)CSc1nc2ccsc2c(=O)n1Cc1ccccn1 (configuration not stated) the results were Cycloheximide cs 13.9, Shiga inhibitor 39.9*, Sm TGR inh -31.1%, LmPK inh 7.0%, Giardia FBPA inh 2.5% and TbPYK inhibitor -0.3%.
For Cc1ccc(CC(=O)Nc2c(C(=O)N3CCN(c4ccccc4F)CC3)oc3ccccc23)cc1 the results were Sm TGR inh 44.7µM* and TbPYK inhibitor -0.3%.
Screening COc1cc(NC(=S)Nc2cccnc2)cc(OC)c1OC returned Cycloheximide cs -2.4, Shiga inhibitor 15.3, Sm TGR inh 31.6µM*, LmPK inh -2.9%, Giardia FBPA inh -11.8% and TbPYK inhibitor -3.5%.
For COc1ccc(C)cc1S(=O)(=O)NC(C)c1cnn(-c2ccccn2)c1C (configuration not stated) the results were TbPYK inhibitor -12.6%.
Cc1ccc(C(O)c2ncc(-c3ccc(C(F)(F)F)cc3)[nH]2)cc1F (configuration not stated) was read as TbPYK inhibitor -3.0%.
CCOC(=O)c1[nH]c2c(c1-c1ccccc1)C(=O)CC(c1ccc(OC)c(OC)c1)C2 (configuration not stated) was read as Cycloheximide cs 15.1*, Shiga inhibitor -10.6, Sm TGR inh -0.3%, LmPK inh 2.8%, Giardia FBPA inh -6.2% and TbPYK inhibitor 0.3%.
Screening COC(=O)Cc1c(C)c2ccc(OCC(C)=O)c(C)c2oc1=O returned Cycloheximide cs 42.7*, Shiga inhibitor 91.6*, Sm TGR inh -20.0%, LmPK inh -10.0%, Giardia FBPA inh 2.1% and TbPYK inhibitor -11.4%.
CC(CCc1ccccc1)NC(=O)COC(=O)c1ccc(S(C)(=O)=O)c([N+](=O)[O-])c1 (configuration not stated) was read as Cycloheximide cs 19.4, Shiga inhibitor 24.0, Sm TGR inh 1.78µM*, LmPK inh -8.5%, Giardia FBPA inh 1.4% and TbPYK inhibitor -2.4%.
Screening COc1ccccc1N=C1NC(=O)/C(=C/c2ccc(N(C)C)cc2)S1 returned Cycloheximide cs 40.8*, Shiga inhibitor 56.1*, Sm TGR inh -9.0%, LmPK inh -3.1%, Giardia FBPA inh 0.0% and TbPYK inhibitor -2.2%.
`COc1cccc(CNc2cccc3cccnc23)c1O` gave Cycloheximide cs 16.4*, Shiga inhibitor active, Sm TGR inh -6.5%, LmPK inh -15.5%, Giardia FBPA inh inconclusive and TbPYK inhibitor -9.3%.
O=C(NNC(=O)c1ccc(S(=O)(=O)N2CCCC2)cc1)c1ccc(Br)cc1 was read as Sm TGR inh -0.4% and TbPYK inhibitor -7.9%.
CCOc1ccc(NC(=O)COc2ccc(C(=O)NCCc3ccccc3)cc2)cc1 was read as Cycloheximide cs 0.6, Shiga inhibitor -3.0, Sm TGR inh 4.3%, LmPK inh 3.8%, Giardia FBPA inh 3.1% and TbPYK inhibitor 0.5%.
O=C(CCl)N(C/C=C/c1ccccc1)c1ccc2c(c1)OCCO2 was read as Cycloheximide cs 52.0*, Shiga inhibitor 164.4*, Sm TGR inh 7.08µM*, LmPK inh 0.7%, Giardia FBPA inh -28.6% and TbPYK inhibitor -6.5%.
COc1cccc(Cn2c(=O)cnc3cnc(Oc4cccc(Cl)c4)nc32)c1 was read as Giardia FBPA inh -8.5% and TbPYK inhibitor -3.4%.
Screening O=c1[nH]c(=O)n(Cc2ccccc2)c(O)c1C=NCCN1CCNCC1 returned Cycloheximide cs 4.1, Shiga inhibitor 15.7, Sm TGR inh 35.5µM*, LmPK inh 0.9%, Giardia FBPA inh -0.4% and TbPYK inhibitor 7.1%.
Screening CCC(=O)c1ccc(N2CCN(C(=O)c3ccccc3)CC2)c(F)c1 returned Cycloheximide cs -2.0, Shiga inhibitor 20.9, Sm TGR inh 8.3%, LmPK inh 4.2%, Giardia FBPA inh 4.4% and TbPYK inhibitor -4.1%.
For CC1SCC(NC(=O)c2cccc(Cl)c2)CS1 (configuration not stated) the results were Cycloheximide cs 19.6, Shiga inhibitor 45.6, Sm TGR inh 0.1%, LmPK inh 6.0%, Giardia FBPA inh 5.3% and TbPYK inhibitor -0.1%.
`Cc1nn(C)c(C(=O)Nc2cccc(CN3CCOCC3)c2)c1Br` gave Cycloheximide cs -2.4, Shiga inhibitor -4.1, Sm TGR inh -0.1%, LmPK inh 4.6%, Giardia FBPA inh 4.7% and TbPYK inhibitor -5.8%.
`C=CCN(CC=C)S(=O)(=O)c1ccc(NC(=S)NC(=O)/C=C/c2ccccc2)cc1` gave Cycloheximide cs 6.9, Shiga inhibitor 7.1, Sm TGR inh 4.6%, LmPK inh 0.9%, Giardia FBPA inh -0.3% and TbPYK inhibitor -1.6%.

Bioassay records from PubChem.
